# Screening data: PubChem, several laboratories
# This is a sample that favours compounds with a hit; in the whole collection about 5.2% have one here.
# APOBEC3G inh – APOBEC3G DNA deaminase inhibitors, primary screen, biochemical, fluorescence, single-stranded DNA substrate, uHTS; inhibition, % at 20 µM; actives 0.28% (n = 330,000); recombinant A3G, ssDNA deamination FAM/TAMRA fluorescence; DNA dC->dU-editing enzyme APOBEC-3G (Homo sapiens), Q9HC16;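 active = inhibition of at least 40% at 20 µM, with no more than 30% in the related APOBEC3A deaminase screen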;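 note: plate controls were DMSO wells with A3G for no effect and wells lacking A3G enzyme for full effect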
# Target sequence (Q9HC16 whole entry, looked up): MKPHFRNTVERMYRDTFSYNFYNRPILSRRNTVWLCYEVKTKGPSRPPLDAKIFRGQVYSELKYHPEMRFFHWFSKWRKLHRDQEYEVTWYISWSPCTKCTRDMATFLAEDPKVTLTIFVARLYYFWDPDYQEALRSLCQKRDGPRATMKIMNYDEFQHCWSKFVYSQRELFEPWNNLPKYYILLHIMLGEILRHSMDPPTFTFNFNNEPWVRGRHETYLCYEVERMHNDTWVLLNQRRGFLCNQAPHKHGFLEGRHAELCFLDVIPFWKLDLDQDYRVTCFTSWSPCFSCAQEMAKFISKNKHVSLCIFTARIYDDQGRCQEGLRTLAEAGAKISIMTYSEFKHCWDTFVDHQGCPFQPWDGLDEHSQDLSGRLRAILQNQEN
# CR mimetic SO – reduction of superoxide in aged yeast, primary screen, HTS | S. cerevisiae aged cells, superoxide DHE fluorescence; stronger effect = lower value | superoxide response (% of plate mean), % at 10 µM | actives 0.18% (n = 330,000) | AID 2690, 2010;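 active = superoxide response under a set limit, about three screen SD below normal, cut at about 65% in these data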;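 note: yeast aged for seven days with compound at 30 °C before DHE staining; 100% = average MFI of all compound-treated wells on the plate with controls excluded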
# CendR NRP1 mod – modulators of CendR peptide binding to NRP-1, primary screen, biochemical, fluorescence polarization, uHTS | actives 0.85% (n = 360,000) | AID 602438, 2012 | Neuropilin-1 (Homo sapiens), O14786 | inhibition, % at 25 µM | FAM-RPARPAR peptide binding to NRP-1;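 active = inhibition or corrected inhibition above about 18%, plus a signal ratio from 0.5 to 1.5, limit read from the data, passing the limit was not always enough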
# ALR inh – inhibitors of human ALR sulfhydryl oxidase, primary screen, biochemical, H2O2 detection, HRP-luminol luminescence, single point | FAD-linked sulfhydryl oxidase ALR (Homo sapiens), P55789 | purified ALR, DTT oxidation | inhibition, % (no concentration beside the values) | actives 3.8% (n = 290,000);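 active = mean replicate inhibition above about 79%, with every replicate also reaching it, limit read from the data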
# Target sequence (P55789 whole entry, looked up): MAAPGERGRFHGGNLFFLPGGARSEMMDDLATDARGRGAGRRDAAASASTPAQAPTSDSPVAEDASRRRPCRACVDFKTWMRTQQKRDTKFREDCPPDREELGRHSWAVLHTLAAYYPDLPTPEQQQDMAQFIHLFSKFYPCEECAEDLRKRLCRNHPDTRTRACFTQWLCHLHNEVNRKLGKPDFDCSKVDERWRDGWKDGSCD
# PfM18AAP inh – PfM18AAP inhibitors, malaria aminopeptidase, primary screen, biochemical, QFRET, recombinant enzyme | H-Glu-NHMec fluorogenic cleavage | inhibition, % at 7.35 µM | actives 1.2% (n = 290,000);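 active = inhibition above the campaign mean inhibition over all tested compounds plus 3 SD, cut at about 28% in these data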;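 note: 0% = plate median of test compound wells and 100% = 2 mM ZnCl2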
# A3A deaminase – APOBEC3A ssDNA deaminase inhibitors, primary screen, selectivity assay for APOBEC3G inhibitor project, biochemical, FAM/TAMRA oligo cleavage fluorescence; DNA dC->dU-editing enzyme APOBEC-3A (Homo sapiens), P31941; actives 0.41% (n = 330,000); inhibition, % at 20 µM; recombinant A3A, FAM/TAMRA ssDNA deamination fluorescence; AID 493011, 2011;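 active = at least 40% inhibition at 20 µM here, with at most 30% in a related deaminase screen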;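 note: plate controls were A3A with DMSO for no effect and wells lacking A3A enzyme for full effect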
# CR mimetic CP – superoxide lowering in aged yeast cells, confirmation, cherry picked compounds; shares compounds with CR mimetic SO; S. cerevisiae aging, superoxide DHE fluorescence; stronger effect = lower value; superoxide response (% of plate), % at 10 µM; actives 1% (n = 850);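 active = superoxide signal below 65% of the plate average of sample wells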;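 note: cells aged with compound for 7 days at 30 degrees C before staining; 100% equals mean DHE fluorescence of all compound wells on the plate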
# DHE fluor count – DHE quenching or ROS scavenging interference in aged yeast, artefact control for yeast caloric restriction mimetic project, S. cerevisiae BY4741, flow cytometry; shares compounds with CR mimetic SO; DHE fluorescence; stronger effect = lower value; fluorescence response, % at 10 µM; 850 tested, under 10 active;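 active = fluorescence response below 15%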;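 note: percent of the mean fluorescence averaged over all compound wells on the plate; lower means stronger quenching of DHE signal or ROS scavenging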
# * = called active by the depositor; . = no result shown.
SMILES,APOBEC3G inh,CR mimetic SO,CendR NRP1 mod,ALR inh,PfM18AAP inh,A3A deaminase,CR mimetic CP,DHE fluor count
N#CCSc1nc(-c2ccccc2)c2cc(Cl)ccc2n1,-7.1,98.0,6.3,-11.6,-4.6,-7.5,.,.
CCOC(=O)c1c(-c2ccccc2)csc1NC(=O)CCN1CCOCC1,-7.6,127.4,1.4,3.2,1.2,-3.0,.,.
Cc1nnc(SCC(=O)Nc2nc(C(C)(C)C)cs2)s1,-4.0,106.9,-1.7,.,-4.7,2.0,.,.
Cc1cc([N+](=O)[O-])ccc1NC(=O)C(C)N1CCN(c2ccccn2)CC1 (stereo not given),-5.4,115.8,8.9,5.5,1.7,-2.5,84.3,96.0
Cc1ccc(C)c(NC(=O)c2cnccn2)c1,1.0,101.1,16.2,-9.3,-1.4,0.5,.,.
COc1ccc2c(c1)c1nnc(SC)nc1n2C,-0.1,43.8*,7.5,-4.5,-0.8,-1.0,66.5,87.4
C=CCn1c(SCC(=O)NC2CCCCC2)nnc1-c1ccc(OC)cc1,-11.4,56.7*,4.6,0.6,7.3,-7.9,114.0,111.5
COc1ccc(C(=O)c2ccccc2)c(OCC(=O)N(C)C)c1,-4.0,102.3,2.5,.,3.4,-2.4,.,.
Cc1ccc(S(=O)(=O)N(C)c2ccc(C(=O)NCCc3ccccc3)cc2)cc1,-3.5,99.2,0.7,-2.0,-9.7,5.5,.,.
Cc1cc(/C=N/NC(=O)c2ccc(CN3CCOCC3)cc2)c(C)n1-c1ccccc1,-7.0,99.5,12.8,17.6,4.5,-1.8,.,.
COc1ccc(CCNC(=O)c2nnn(CC(=O)Nc3c(C)cc(C)cc3C)c2N)cc1OC,2.3,68.9,-11.7,-5.2,-2.4,1.9,.,.
NC(=O)c1cccc(-c2ccnc3c2CC(C(=O)NCc2cccc(Cl)c2)O3)c1 (stereo not given),.,.,-4.0,.,.,.,.,.
O=C(COc1ccccc1F)Nc1nnc(-c2ccncc2)s1,-2.7,55.4*,19.1,-3.5,-2.8,-0.5,114.8,107.6
COc1cc(C(=S)N2CCC(C(N)=O)CC2)ccc1O,11.2,100.9,-2.1,65.7,-4.3,-1.1,.,.
COc1ccc(C)cc1S(=O)(=O)Nc1cc(Cl)ccc1Cl,7.5,90.8,-2.2,-13.4,-3.0,4.5,92.2,96.8
COC(=O)c1ccc(C2NC(=O)c3c(sc(C)c3C)N2)cc1 (stereo not given),-4.4,87.1,-9.4,.,2.6,-5.3,.,.
O=C1c2c(-c3ccc(Br)cc3)noc2CCN1Cc1cn(-c2ccc(Cl)cc2)nn1,.,.,-1.2,.,.,.,.,.
O=C(CC1CCCCC1)NCCS(=O)(=O)N1CCN(c2ccccc2)CC1,3.4,64.0*,-5.6,-0.8,.,1.6,96.0,107.2
COc1cc(C(=O)O)ccc1O,-7.3,98.7,9.7,-2.8,11.6,-2.4,.,.
COc1ccc(S(=O)(=O)NC2CC2)cc1C(=O)N1CCOCC1,-1.7,98.5,21.0,-1.1,-9.5,0.0,.,.
Cn1c(SCC(=O)Nc2ccc(N3CCOCC3)cc2)nnc1-c1ccccc1F,-8.9,97.2,3.0,50.4,-4.3,-3.7,.,.
C=C(C)CNC(=S)NNC(=O)CCn1c2ccc(Cl)cc2c2cc(Cl)ccc21,-2.6,106.0,3.0,3.6,0.3,1.3,107.6,90.1
C=C(C)CNC(=S)NNC(=O)CCn1c2ccccc2c2ccccc21,-4.4,103.8,5.8,17.5,-3.6,-2.4,104.5,91.2
CCOC(=O)c1sc2nc(CC(=O)OC)nc(NCc3ccco3)c2c1C,.,.,-84.8,.,6.2,.,.,.
COc1ccc(N2CCN(C(=O)c3ccc(C)cc3Cl)CC2)cc1,-2.4,94.8,7.5,92.4*,-0.7,8.7,96.8,91.2
SMILES,APOBEC3G inh,CR mimetic SO,CendR NRP1 mod,ALR inh,PfM18AAP inh,A3A deaminase,CR mimetic CP,DHE fluor count
CCCCn1c(=O)c2c(O)cc(=O)oc2c2ccccc21,-0.4,43.3*,-27.7,-0.8,1.9,-3.8,115.0,105.4
COc1ccccc1C1CCN(C(=O)c2ccc(Cl)cc2)CC1,-8.4,36.6*,6.8,-0.9,9.0,-4.0,96.1,101.3
C=CCN(CC=C)C(=S)NC(=O)/C=C/c1ccc(OC)cc1,-3.1,97.4,-4.2,.,8.2,-3.0,.,.
O=C(NNC(=O)c1cccs1)c1ccc(Cl)c(S(=O)(=O)N2CCCC2)c1,-4.3,114.4,12.0,7.7,.,1.1,.,.
C=CCNC(=S)NCC,-3.3,65.1*,6.1,-19.6,3.8,-1.6,97.8,96.5
Fc1ccc(NC(=S)NCCc2ccccn2)cc1,-5.4,96.4,-1.7,51.7,-5.8,-3.1,.,.
O=C(Nc1ccc(Cl)cc1)c1csc(-c2ccncc2)n1,-8.0,97.5,-0.2,0.1,-1.3,-1.3,.,.
Cc1cn([C@H]2C[C@H](O)[C@@H](CNC(=O)CNC(=O)CN)O2)c(=O)[nH]c1=O,.,.,2.4,.,.,.,.,.
O=C(N/N=C/c1ccc(F)cc1)c1cc(-c2ccc3c(c2)OCO3)n[nH]1,-7.4,64.0*,3.3,8.9,3.5,-0.7,105.4,94.5
O=C(Nc1ccc(Cl)cc1)[C@@H]1[C@@H]2C(=O)N(c3ccc(Cl)cc3)C(=O)[C@@H]2[C@H]2C=CC=NN21,10.0,64.0*,-10.9,-2.1,-8.4,-2.1,98.9,93.2
O=C(O)c1ccccc1CSc1nc2ccccc2o1,-1.4,98.8,-2.2,35.6,1.3,0.2,.,.
O=C(NCC(=O)N(c1ccccc1F)C(C(=O)NC1CCCC1)c1ccco1)c1ccco1 (stereo not given),-5.4,99.9,5.4,-9.4,3.9,-0.8,.,.
Cc1cccc([C@@H](NC(=O)OC(C)(C)C)C(=O)OC(C)(C)C)c1,-9.4,62.1*,-9.4,-1.0,.,-3.3,102.3,91.2
C[C@H]1c2cccc(O)c2C(=O)C2C(=O)C3(O)C(=O)C(C(N)=O)C(=O)[C@@H](N(C)C)[C@@H]3[C@@H](O)[C@@H]21 (stereo not given in full),-0.5,102.0,6.4,.,.,1.9,.,.
O=C(Nc1ncc(Br)s1)C1CCCN1S(=O)(=O)c1cccc2cccnc12 (stereo not given),-3.7,109.9,1.8,28.5,2.5,-1.7,.,.
